Compound activity as filed in PubChem.
ELG1 genotox – qHTS screen for small molecules that induce genotoxicity in human embryonic kidney (HEK293T) cells expressing luciferase-tagged ELG1; Potency, µM (highest dose often 46 µM), without a hit: at the highest dose activity change, positive = activation, usual class: activators; AID 504466, 2011; HEK293T ELG1-luciferase reporter, luminescence, 16 h; hit rate 1.3% among 330,000; also: % of control where 0% means no effect; nearly all actives have a fitted effect of over 60% in size
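Screening used a luciferase reporter fused to human ELG1 in HEK293T cells. Luminescence was read on a CCD plate imager after 16 hr exposure and 30 min ONE-Glo incubation.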
NPC1 prom act – qHTS Assay for NPC1 Promoter Activators. hit rate 2.4% among 320,000. Potency, µM (top dose mostly 9.22 µM), for the others: at the highest dose activation, hits mostly activators. AID 485313, 2010. Huh7 NPC1 promoter luciferase reporter, 24 h; also: % of control where 0% means no effect; nearly all actives have a fitted effect of over 60% in size
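Stable NPC1-promoter luciferase Huh7 line; cpd (DMSO) 24 h, 37 °C, 5% CO2; Amplite luciferase reagent 10 min RT; luminescence readout. qHTS format.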
FLuc counter – qHTS profiling assay for firefly luciferase inhibitor/activator using purifed enzyme and Km concentrations of substrates (counterscreen for miR-21 project) | purified FLuc, Km substrates, luminescence inhibition | hit rate 6.9% among 360,000 | AID 588342, 2011 | Potency, µM (top dose mostly 57.5 µM), for the others: at the highest dose activity change, negative = inhibition, most hits filed as inhibitors | Luciferin 4-monooxygenase (Photinus pyralis), P08659;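 also: plate controls were vehicle for no effect and reference inhibitor for full effect; nearly all actives have a fitted effect of over 55% in size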
Target sequence (P08659 whole entry, looked up): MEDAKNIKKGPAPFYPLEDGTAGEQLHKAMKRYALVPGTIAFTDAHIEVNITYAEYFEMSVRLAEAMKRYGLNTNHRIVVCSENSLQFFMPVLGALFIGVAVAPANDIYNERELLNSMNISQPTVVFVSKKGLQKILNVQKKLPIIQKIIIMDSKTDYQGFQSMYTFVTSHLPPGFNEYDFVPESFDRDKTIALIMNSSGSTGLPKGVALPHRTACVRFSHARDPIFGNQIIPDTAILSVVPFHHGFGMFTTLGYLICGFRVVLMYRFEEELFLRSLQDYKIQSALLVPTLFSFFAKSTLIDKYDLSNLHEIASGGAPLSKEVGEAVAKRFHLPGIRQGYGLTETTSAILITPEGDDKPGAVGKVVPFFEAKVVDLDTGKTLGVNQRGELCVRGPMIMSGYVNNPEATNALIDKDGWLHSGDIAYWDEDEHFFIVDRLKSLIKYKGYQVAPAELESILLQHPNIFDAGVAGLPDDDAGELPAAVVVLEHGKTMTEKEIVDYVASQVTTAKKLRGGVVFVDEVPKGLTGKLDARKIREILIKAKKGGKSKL
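Purified P. pyralis luciferase (10nM final) with 10uM D-luciferin and 10uM ATP (Km levels) in 50mM Tris acetate pH 7.5, 10mM Mg acetate, 0.01% Tween-20, 0.05% BSA; qHTS 6-point titration, ~60 µM downward; luminescence read.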
Rab9 promoter act – qHTS Assay for Rab9 Promoter Activators. Huh7 Rab9 promoter-luciferase reporter, luminescence, 24 h. hit rate 2.8% among 320,000. Potency, µM (doses to about 9.22 µM), inactives show at the highest dose activation, negative = inhibition, most hits filed as activators; also: % of control where 0% means no effect; nearly all actives have a fitted effect of over 60% in size
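Quantitative HTS format; Huh7 Rab9-luciferase reporter cells (1500/well) receive compound 2 h post-plating, incubate 24 h at 37 °C, then get luciferase reagent for 10 min before luminescence reading.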
SMN2 splice up – qHTS Assay for Enhancers of SMN2 Splice Variant Expression; HEK293 SMN2-luciferase splicing reporter, luminescence, 30-36 h; Potency, µM (highest dose often 46.1 µM), inactives show top-dose activity change, positive = activation, most hits filed as activators; hit rate 2.8% among 210,000; AID 1458, 2008; also: % of control where 0% means no effect; nearly all actives have a fitted effect of over 55% in size
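HEK293 cells carry an SMN2 […]–luciferase reporter in which exon 7 inclusion puts luciferase in frame. Cells were plated 10-12 h before compound addition, then incubated 30-36 h at 37C. ONE-Glo luminescence was read; sodium butyrate at 4.5 mM final served as control.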
Numbers without * were called inactive; u = inconclusive; x = no result given; [ ] = remark or other dose. Rows were chosen to be rich in hits. Some 7.5% of all compounds tested hit in one or more screens of this group. Calls follow the shape of the dose curve; as a rule, active = well fitted curve in the direction sought with a large enough effect; inconclusive = small, poorly fitted or top-dose-only effect, or another doubt; inactive = no such curve, though single readings can be large; an effect the other way counts as inactive or inconclusive. Potency is read from the fitted curve at half-maximal effect.

SMILES	ELG1 genotox	NPC1 prom act	FLuc counter	Rab9 promoter act	SMN2 splice up
Cc1cccnc1Nc1nc(-c2ccccc2)cs1	2.6µM*	3.2µM*	1.9µM*	3.5µM*	x
CCc1ccc2oc(-c3cc(N)ccc3O)nc2c1	22%	3.2µM*	0.34µM*	4.5µM*	25µM*
COC(=O)CCC(=O)COc1ccc(OC)cc1C#N	u	u	u	2.5µM*	x
CCOc1ccc(CNC(=O)C2CCCN(c3nn4cc(-c5ccc(F)cc5)nc4s3)C2)cc1 (stereo not given)	x	x	-17%	x	x
O=C(O)c1ccccc1C(=O)Nc1ccc(Oc2ccccc2)cc1	1%	0%	27µM*	1%	x
Cn1cccc1C(=O)OCc1ccc(C(C)(C)C)cc1	u	-35%	11µM*	u	x
Cc1ccnc2ccc(-c3nc4ccccc4o3)cc12	u	u	5.4µM*	3.5µM*	18µM*
Cc1cccc(C(=O)N[C@H](C(=O)Nc2ncc(C)s2)C(C)C)c1	u	-21%	-9%	-31%	14µM*
CCOc1ccc(N(CC(=O)NCCCOC)S(C)(=O)=O)cc1	3%	2%	6%	-4%	9%
CC(=O)Nc1ccccc1C(=O)C(=O)Nc1cccc(C(=O)NCc2ccccc2)c1	-1%	-1%	4%	14%	-5%
COc1ccc2nc(C)cc(NCc3cccc(C(F)(F)F)c3)c2c1	-1%	-5%	0%	-1%	x
O=C(NCc1ccco1)c1cc(-c2ccncc2)nc2ccccc12	-3%	-3%	-9%	9%	-5%
Cc1nccc(-c2sc(-c3cccs3)nc2C)n1	u	-3%	15µM*	u	x
Cc1cc(C)cc(C(=O)NCC(c2ccc(N(C)C)cc2)N2CCCC2)c1 (stereo not given)	x	x	2%	x	x
O=C(Nc1ccc2c(c1)OCO2)C(c1ccc(Cl)cc1)N1CCC2(CC1)OCCO2 (stereo not given)	1%	-5%	-1%	18%	-4%
CNCCCNC(=O)c1ccc(/C=N/O)nc1	1%	-1%	0%	-2%	1%
O=C(Nc1nnc(-c2ccncc2)s1)C1CCCO1 (stereo not given)	1%	13%	-11%	14%	u
CCc1ccc(NS(=O)(=O)c2ccc3[nH]cc(C(=O)N4CCc5ccccc54)c(=O)c3c2)cc1	u	12%	21µM*	23%	u
c1ccc2c(c1)CCN(c1nc3cc4c(cc3s1)OCO4)C2	0.46µM*	1.6µM*	1.3µM*	1.3µM*	2.2µM*
CC1(C)CC(=O)c2c(oc3ccc(NS(=O)(=O)c4ccc(C(=O)O)cc4)cc23)C1	8%	-4%	u	-3%	-1%
O=C1COc2ccc(-c3csc(NCCc4ccccc4)n3)cc2N1	-7%	-1%	27µM*	0%	-51%
CCOP(=O)(OCC)/C(=N/OC(=O)c1ccc(Cl)cc1Cl)C(N)=O	1%	-11%	-18%	-4%	x
CCCOc1ccc(Cc2nn3c(=O)/c(=C/c4ccco4)sc3nc2=O)cc1	1%	-3%	-1%	-2%	-18%
Cc1ccc(NC(=O)COc2cccc(/C=C3\SC(=S)N(CCC(=O)O)C3=O)c2)cc1Cl	10%	16%	u	u	x
COC(=O)c1ccc(COC(=O)c2ccccn2)cc1	0%	1%	-24%[2.3 µM]	2%	22%
O=C(Nc1ccc(Cl)c(C(=O)N2CCOCC2)c1)c1ccccc1	-3%	-2%	u	-1%	x
O=C(/C=C/c1cccs1)N1CCCCC1	u	25%	u	11%	18µM*
COCc1c(C(=O)N/N=C\c2cccs2)nnn1-c1nonc1N	-4%	4%	-4%	5%	x
O=c1cnn([C@@H]2O[C@H](CO)[C@@H](O)[C@H]2O)c(=O)[nH]1	-12%	-6%	3%	1%	2µM*
COc1cccc(C(=O)Nc2cccc(C(=O)N3CCOCC3)c2)c1	8%	10%	-17%	-1%	6%
